Assay results as given in PubChem BioAssay (NCI).
About 83,000 compounds went through this panel and 20% of them were active in at least one assay; those are over-represented in the sample as a whole.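 Treatment: one concentration, 48 hours, 96-well format. Scoring: percent growth, with anything below 10 considered active.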 Values without a mark were called inactive. Activity calls are given as the source filed them.

test system: SF-295 CNS; test: NCI-60 one-dose screen, 48 h (100 = growth as untreated, 0 = no growth, -100 = all killed); conditions: 10 µM unless noted

Structure (SMILES)	growth
CNc1sc(S(=O)(=O)NC)nc1S(=O)(=O)c1ccc(C)cc1	93.6%
COc1cccc(N2CCN(C3=C(Cl)C(=O)c4ncccc4C3=O)CC2)c1	110%
O=C1[C@@H]2Cc3c([nH]c4ccccc34)[C@@H](c3ccc(Cl)cc3)N2C(=O)CN1C1CCN(Cc2ccccc2)CC1	85.2%
CC(=O)OCCCCN1C=C/C(=C\C(=O)n2ccc3ccccc32)c2ccccc21	103%
CN1CCN(c2ccc(Nc3nc(NCCNS(=O)(=O)c4ccc5ccccc5c4)c4sccc4n3)cc2)CC1	102%
CC1=C(C)C(=O)C(Nc2ccc3c(c2)OCCO3)=C(Br)C1=O	94.7%
C=C(C)[C@@H]1CC[C@]2(C(=O)NC3CCCCC3)CC[C@]3(C)[C@H](CC[C@@H]4[C@@]5(C)CC[C@H](N)C(C)(C)[C@@H]5CC[C@]43C)[C@@H]12	103%
CCOC(=O)c1c(NC(=O)c2ccc(C(F)(F)F)cc2)sc2c3c(ccc12)OCN(C)C3	66.2%
C#CCN(C)CCCOc1ccc(NCc2ccc(/C=C/C(=O)NO)cc2)cc1Cl	-65.5% (active)
COc1cc(/C=N\NC(=O)c2ccc3nc(-c4ccc(Br)cc4)[nH]c3c2)cc(OC)c1OC	32.5%
C=C1CCc2nc(SCC(=O)O)ccc2N1	104%
CN1CCC[C@]2(C)[C@H]3CC[C@@H]4[C@@H]5[C@H]6OC[C@@]5(CCC6(C)C)CC[C@@]4(C)[C@]3(C)CC[C@H]2C1(C)C	103%
C=C(C=O)[C@@H]1CC[C@]2(C(=O)O)CC[C@]3(C)C(CC[C@@H]4[C@@](C)(CCC#N)[C@H](C(=C)C=O)CC[C@]43C)[C@@H]12 (stereo partly drawn)	62.7%
NCCNC(=O)c1cccc(COc2ccccc2NC(=O)c2cc(Cl)c(Cl)[nH]2)c1	105%
COc1ccc(C2c3[nH]c4ccc(Cl)cc4c3CCN2c2oc(CO)nc2C#N)cc1 (stereo not drawn)	45.6%
CN(C)c1ccc(-c2cc(-c3c[nH]c4ccccc34)nc(N)c2C#N)cc1	26.8%
COc1ccccc1/C=C1\Oc2ccc(O)c(O)c2C1=O	112%

Structure (SMILES)	growth
CCCCCc1ccc(S(=O)(=O)Nc2cc(-c3csc(N)n3)ccc2OC)cc1	84.8%
O=C(O)c1ccc(-n2c(=O)n(-c3cccc(C(F)(F)F)c3)c(=O)c3cc(-c4ccc(F)cc4F)ccc32)cc1	-12.6% (active)
Nn1c(=O)n(-c2cccc(C(F)(F)F)c2)c(=O)c2cc(-c3ccc(F)cc3F)ccc21	-4.06% (active)
CCCCN1C(=O)/C(=c2\sc3n(c2=O)C2C(NN=3)N(CC)C(=O)N2CC)c2cc(C)ccc21 (stereo not drawn)	99.6%
CC(C)[C@H]1c2[nH]c3ccccc3c2C[C@H]2C(=O)N(CCCCCCC(=O)NO)CC(=O)N12	95.2%
O=C(N/N=C\c1ccc(F)cc1)c1ccc2nc(-c3ccc(Br)cc3)[nH]c2c1	39.4%
NC1[C@H]2CN(c3cnc(C(=O)Nc4cc(F)cc5cccnc45)cn3)C[C@@H]12 (stereo partly drawn)	96.4%
Cc1ccsc1[C@H]1c2[nH]c3ccccc3c2C[C@H]2C(=O)N(CCCCCCC(=O)NO)CC(=O)N12	95.1%
CC(=O)N(O)CCCCCNC(=O)CCC(=O)N(O)CCCCCNC(=O)CCC(=O)N(O)CCCCCN(CCCCCCCCCC[P+](c1ccccc1)(c1ccccc1)c1ccccc1)CCCCCCCCCC[P+](c1ccccc1)(c1ccccc1)c1ccccc1	12.7%
O=c1nc(Nc2ccc([N+](=O)[O-])cc2O)sc2ccccc12	-34.2% (active)
Cc1cc2nc(C(Cl)Cl)nc(-c3ccc(S(=O)(=O)N(C)C)cc3)n2n1	66.3%
C/C(CC1(O)C(=O)Nc2ccccc21)=N\O (stereo not drawn)	98.6%
C[C@]12CC[C@H]3[C@@H](CC=C4C[C@@H](O)CC[C@@]43C)[C@@H]1CC[C@@H]2[C@](C)(O)CCc1cccnc1	45%
O=C(CSc1nnc(-c2cccs2)n1-c1ccccc1)Nc1ccccc1F	83.2%
CC(=C(c1ccc(OCCCN(C)C)cc1)c1ccc(OCCCN(C)C)cc1)c1ccc(Cl)cc1	95.2%
O=C(CSc1nc2ccccc2c(=O)n1-c1ccc(Cl)c(Cl)c1)Nc1ccc(S(=O)(=O)Nc2ccc(Cl)nn2)cc1	101%
